Data published in PMC4336329 (PLoS ONE, 2015).
Among all 310,000 compounds or so, about 14,000 (4.5%) showed an effect of 50% or more. Effects have a minus sign here. Many of the other results were omitted from the sample, so strong results are more common in it than they were.

molecular target: human ether-à-go-go-related gene (hERG) potassium channel (human, UniProt Q12809); assay: primary screen, population patch clamp on CHO cells stably expressing hERG; higher = less effect of the substance
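Also: peak tail current of the secondary pulse compared with the same well before compound.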

human ether-à-go-go-related gene (hERG) potassium channel, sequence (Q12809 whole entry, looked up): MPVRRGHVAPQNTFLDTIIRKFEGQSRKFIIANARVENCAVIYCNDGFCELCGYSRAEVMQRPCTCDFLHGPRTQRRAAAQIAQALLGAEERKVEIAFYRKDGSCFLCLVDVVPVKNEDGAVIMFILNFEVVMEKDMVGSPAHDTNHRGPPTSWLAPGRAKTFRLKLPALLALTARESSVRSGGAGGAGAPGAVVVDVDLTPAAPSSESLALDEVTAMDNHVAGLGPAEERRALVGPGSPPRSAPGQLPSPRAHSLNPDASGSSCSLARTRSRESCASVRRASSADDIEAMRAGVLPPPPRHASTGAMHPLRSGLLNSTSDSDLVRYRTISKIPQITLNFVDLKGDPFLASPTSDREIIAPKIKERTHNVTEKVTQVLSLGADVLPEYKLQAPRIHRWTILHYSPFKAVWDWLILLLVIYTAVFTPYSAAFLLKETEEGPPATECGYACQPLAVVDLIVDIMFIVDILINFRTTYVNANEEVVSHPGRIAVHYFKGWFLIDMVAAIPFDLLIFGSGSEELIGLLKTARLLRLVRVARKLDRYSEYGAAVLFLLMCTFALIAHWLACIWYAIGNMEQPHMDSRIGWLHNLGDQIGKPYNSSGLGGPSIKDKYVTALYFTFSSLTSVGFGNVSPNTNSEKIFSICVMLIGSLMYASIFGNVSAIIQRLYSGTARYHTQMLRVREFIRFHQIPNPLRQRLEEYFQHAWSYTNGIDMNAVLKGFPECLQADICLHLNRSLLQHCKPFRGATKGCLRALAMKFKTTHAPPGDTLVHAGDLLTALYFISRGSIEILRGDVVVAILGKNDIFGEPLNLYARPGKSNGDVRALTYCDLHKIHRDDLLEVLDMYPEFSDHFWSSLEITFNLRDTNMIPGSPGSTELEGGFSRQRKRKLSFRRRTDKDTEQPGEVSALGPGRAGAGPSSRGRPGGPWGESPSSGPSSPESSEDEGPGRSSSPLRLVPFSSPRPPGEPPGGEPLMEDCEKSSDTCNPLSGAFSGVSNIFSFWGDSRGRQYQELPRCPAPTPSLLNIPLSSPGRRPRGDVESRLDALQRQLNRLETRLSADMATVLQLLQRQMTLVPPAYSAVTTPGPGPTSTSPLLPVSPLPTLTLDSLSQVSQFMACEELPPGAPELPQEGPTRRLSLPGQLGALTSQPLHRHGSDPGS

| Compound | hERG current change (%, negative = inhibition) at 10uM |
| --- | --- |
| COc1ccc(CN2CCN(c3ccccc3F)CC2)cc1O | -66.5% |
| O=C(CCCn1cnc([N+](=O)[O-])n1)Nc1cccc(O)c1 | 9.95% |
| Cc1cc(NC(=O)CSCc2ccc([N+](=O)[O-])cc2)no1 | -1.21% |
| O=c1c2ccccc2ncn1-c1ccccc1[N+](=O)[O-] | 11.9% |
| CC(C)=CC(=O)N1CCCC(N2CCN(c3ccc(F)cc3)CC2)C1 (centres unmarked) | -0.816% |
| Cc1cc(C(=O)NCC(=O)OCC(=O)N(C(C)C)C(C)C)ccc1[N+](=O)[O-] | 10.6% |
| CCN(CC(=O)NCc1cccnc1)S(=O)(=O)c1ccc(OC)cc1 | -28.3% |
| Cc1ccc2c(C(=O)CN3CCCCC3)c(C)[nH]c2c1 | -11.1% |
| CCN1CCN(Cc2ccc(OC(F)(F)F)cc2)CC1 | -26.6% |
| Cc1ccc(N(Cc2ccccc2)C(=O)c2ccc(Cl)c(S(=O)(=O)N3CCOCC3)c2)cc1 | -70.3% |
| Cc1ccc(S(=O)(=O)N(CC(=O)NCc2ccncc2)Cc2ccccc2F)cc1 | -78.6% |
| Cc1cc(C(=O)Nc2ccccc2C)c2ccccc2n1 | 14.1% |
| Cc1cc(C)cc(NC(=O)CSc2ccc(-c3cccs3)nn2)c1 | -52.2% |
| COc1cccc(/C=C/C2=CC(C)(C)NC(=S)N2)c1 | 16% |
| COc1ccc(-c2cc(C(F)(F)F)nc(SCC(=O)NCc3cccs3)n2)cc1OC | -3.84% |
| Cc1cc(C)cc(N(CC(=O)N/N=C/c2ccncc2)S(=O)(=O)c2ccccc2)c1 | -76.9% |
| COc1ccc(C(=O)CNc2ccccc2Br)cc1 | 18.8% |
| COc1ccccc1C(=O)NNC1=NS(=O)(=O)c2ccccc21 | 20.3% |
| CCC(C)NC(=O)C1CCN(S(=O)(=O)N2CCOCC2)CC1 (centres unmarked) | 22.8% |
| Cc1nnc(SCC(=O)c2ccc(Cl)cc2)s1 | -9.82% |
| Cc1ccccc1C(=O)N1CCC(C(=O)Nc2cccc(F)c2)CC1 | -3.49% |
| C/C(=N\Nc1ncnc2sc(C)c(C)c12)c1ccccn1 | -35.5% |

| Compound | hERG current change (%, negative = inhibition) at 10uM |
| --- | --- |
| CC1=CC(c2ccc(Cl)cc2)n2nc(NS(=O)(=O)c3ccc(C)cc3)nc2N1 (centres unmarked) | -19.7% |
| O=C(c1ccco1)N1CCN(Cc2cccc(F)c2)CC1 | -0.928% |
| CN(CC(=O)Nc1ccc(F)cc1)C(=O)COC(=O)C1=COCCO1 | -20% |
| C=CCOc1ccccc1CN1CCC(C(=O)Nc2cccc(-c3ccn[nH]3)c2)CC1 | -33.9% |
| CN1CCN(/N=C/c2cccc(Cl)c2Cl)CC1.Cl | 6.09% |
| COc1cccc(N2C(=O)C3C(C2=O)C3(c2ccccc2)c2ccccc2)c1 (centres unmarked) | -3.19% |
| Cc1cc(N2CCCC2)nc2ccc(NC(=S)NCCCN3CCC(C)CC3)cc12 | -29.6% |
| CCC(C)(C)c1ccc(OCCCC[n+]2cccc(C)c2C)c(C(C)(C)CC)c1.[Br-] | -75.8% |
| CCC(C)(C)c1ccc(Oc2cccc(C(=O)O)c2)cc1 | 11.5% |
| C=CCn1c(SCc2c(C(=O)OC)sc(N)c2C(=O)OC)nnc1-c1ccc(Cl)cc1 | -58.1% |
| O=C(NCC(=O)N1CCOCC1)c1ccc(Br)o1 | 17.4% |
| Cc1csc(NC(=O)CSc2nnc3ncccn23)n1 | -14.3% |
| CCOc1cccc(C2/C(=C(/O)c3ccc4c(c3)CC(C)O4)C(=O)C(=O)N2CCN2CCOCC2)c1 (centres unmarked) | 14.7% |
| CN(C1=NS(=O)(=O)c2ccccc21)c1ccc(OC(=O)c2ccncc2)cc1 | -9.07% |
| CC(=O)N1CCN(c2ncnc3sc(-c4ccccc4)cc23)CC1 | -44.4% |
| COCCNC(=O)c1cc2cc3ccc(OC)cc3nc2o1 | 12.8% |
| O=C(Nc1c2c(nc3ccccc13)CCCC2)c1ccccc1Br | 4.09% |
| CCc1ccccc1NC(=O)Cn1nnc(C(=O)NCc2cccs2)c1N | 13.8% |
| COc1ccc(CCNC(=O)C2CCN(C(=O)c3ccc([N+](=O)[O-])cc3)CC2)cc1 | -65.6% |
| CCN(CC)CCn1c2c(c(SCC(=O)Nc3cccc4ccccc34)nc1=O)CCC2 | -62.7% |
| COc1ccc(/C(C)=N\n2cnnc2)cc1 | 6.86% |
| O=C(Nc1ccc(S(=O)(=O)N2CCCCC2)cc1)C1CCN(C(=O)c2ccc(F)cc2)CC1 | -33.7% |
